Here are results for 31 molecules from the supplement of paper PMC12350171.

SMILES strings stand for the structures. Structures can show the parent of a compound that is named as a salt.

The test system of this test is Haemophilus parainfluenzae. As to the kind of experiment: growth AUC normalised to DMSO control (fraction of control); higher = less growth inhibition, active = hit call of the paper. As to conditions: 20 µM. A digest of the protocol:
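Hemin and NAD were added to the medium for Haemophilus parainfluenzae. All pathogens, after two anaerobic passages, were inoculated at a starting OD578 of 0.01 into pre-reduced mGAM plates with 20 μM compound and 1% DMSO under breathable seals, and OD578 was read hourly for 24 h in three biological replicates. AUC of each growth curve was obtained with the trapezoidal rule up to the exponential-to-stationary transition and normalised to DMSO controls from the same plate.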
`O=C(Nc1ccc([N+](=O)[O-])cc1Cl)c1cc(Cl)ccc1O` [Niclosamide]: the “growth AUC normalised to DMSO control” value was 0.046 (active). Turning to `OCc1cc(C(O)CNCCCCCCOCCCCc2ccccc2)ccc1O` (stereo unspecified) [Salmeterol], the “growth AUC normalised to DMSO control” value is 0.962 (inactive).

On to `COc1ccc2c(c1)c(CC(=O)OCC(=O)O)c(C)n2C(=O)c1ccc(Cl)cc1` [Acemetacin], for which the “growth AUC normalised to DMSO control” value is 0.988 (inactive). With `CN(C)CC/C=C1/c2ccccc2Sc2ccc(Cl)cc21` [Chlorprothixene hydrochloride] the figure was 0.887 (inactive); with `Cn1c(=O)c2c(ncn2CCO)n(C)c1=O` [Etofylline], 1.02 (inactive). In the case of `CCCCNc1ccc(C(=O)OCCOCCOCCOCCOCCOCCOCCOCCOCCOC)cc1` [Benzonatate], the “growth AUC normalised to DMSO control” value is 1 (inactive). In the case of `CN(C)CCCN1c2ccccc2Sc2ccc(Cl)cc21` [Chlorpromazine hydrochloride], the “growth AUC normalised to DMSO control” value is 0.981 (inactive).

For the molecule `CN(C(=O)C(Cl)Cl)c1ccc(OC(=O)c2ccco2)cc1` [Diloxanide furoate], the “growth AUC normalised to DMSO control” value was 0.954 (inactive). Next, `CN(C)C(=N)NC(=N)N` [Metformin hydrochloride]: 1.03 (inactive); `CN(C)CCC=C1c2ccccc2COc2ccccc21` [Doxepin hydrochloride]: 0.972 (inactive). Regarding `CC(C(=O)O)c1ccc(C(=O)c2cccs2)cc1` (stereo unspecified) [Suprofen], the “growth AUC normalised to DMSO control” value was 0.987 (inactive).

Consider `Cc1cccc(C)c1OCC(C)N` (stereo unspecified) [Mexiletine hydrochloride], for which the “growth AUC normalised to DMSO control” value is 1.02 (inactive).

Consider `CCCCOc1cc(C(=O)OCCN(CC)CC)ccc1N` [Benoxinate hydrochloride], for which the “growth AUC normalised to DMSO control” value was 1.01 (inactive). For the molecule `CC[C@H]1OC(=O)[C@H](C)[C@@H](O[C@H]2C[C@@](C)(OC)[C@@H](O)[C@H](C)O2)[C@H](C)[C@@H](O[C@@H]2O[C@H](C)C[C@H](N(C)C)[C@H]2O)[C@](C)(O)C[C@@H](C)/C(=N\OCOCCOC)[C@H](C)[C@@H](O)[C@]1(C)O` [Roxithromycin], the “growth AUC normalised to DMSO control” value is 0.1 (active). `CN1CCc2cccc3c2[C@H]1Cc1ccc(O)c(O)c1-3` [R(-) Apomorphine hydrochloride hemihydrate]: the “growth AUC normalised to DMSO control” value was 1.05 (inactive). With `C[C@H](CCC(=O)O)[C@H]1CC[C@H]2[C@@H]3[C@H](O)C[C@@H]4C[C@H](O)CC[C@]4(C)[C@H]3CC[C@]12C` [Chenodiol], the “growth AUC normalised to DMSO control” value was 0.95 (inactive). With `CCCCCCCN(CC)CCCC(O)c1ccc(NS(C)(=O)=O)cc1` (stereo unspecified) [Ibutilide fumarate], the “growth AUC normalised to DMSO control” value was 0.938 (inactive). For `CCN(CCCc1ccccc1)CCCc1ccccc1` [Alverine citrate salt], the “growth AUC normalised to DMSO control” value is 0.925 (inactive). Next, `CC(C)(O/N=C(\C(=O)N[C@@H]1C(=O)N2C(C(=O)[O-])=C(C[n+]3ccccc3)CS[C@H]12)c1csc(N)n1)C(=O)O` [Ceftazidime pentahydrate]: 0.079 (active); `COc1cc2nc(N3CCN(C(=O)C4COc5ccccc5O4)CC3)nc(N)c2cc1OC` (stereo unspecified) [Doxazosin mesylate]: 0.992 (inactive). With `Cc1ccc(-c2cc(C(F)(F)F)nn2-c2ccc(S(N)(=O)=O)cc2)cc1` [Celecoxib] the figure was 0.85 (inactive); with `CCCc1nc(C)c2c(=O)nc(-c3cc(S(=O)(=O)N4CCN(CC)CC4)ccc3OCC)[nH]n12` [Vardenafil], 1.03 (inactive). Turning to `CCCc1nc2c(C)cc(-c3nc4ccccc4n3C)cc2n1Cc1ccc(-c2ccccc2C(=O)O)cc1` [Telmisartan], the “growth AUC normalised to DMSO control” value is 1.03 (inactive).

In the case of `Cn1ccnc1S` [Methimazole], the “growth AUC normalised to DMSO control” value is 1.02 (inactive). On to `CCCCOc1cc(C(=O)NCCN(CC)CC)c2ccccc2n1` [Dibucaine], for which the “growth AUC normalised to DMSO control” value is 0.849 (inactive). For `OCCN1C[C@H](O)[C@@H](O)[C@H](O)[C@H]1CO` [Miglitol], the “growth AUC normalised to DMSO control” value was 0.925 (inactive). As for `Cc1cccc(CN2CCN(C(c3ccccc3)c3ccc(Cl)cc3)CC2)c1` (stereo unspecified) [Meclozine dihydrochloride], the “growth AUC normalised to DMSO control” value is 0.948 (inactive).

For `C[C@]12C[C@H](O)[C@H]3[C@@H](CCC4=CC(=O)CC[C@@]43C)[C@@H]1CC[C@@H]2C(=O)CO` [Corticosterone], the “growth AUC normalised to DMSO control” value is 0.962 (inactive). For `CN1CCC(=C2c3ccccc3CC(=O)c3sccc32)CC1` [Ketotifen fumarate], the “growth AUC normalised to DMSO control” value was 0.997 (inactive). As to `O=C(OCCOCCO)c1ccccc1Nc1cccc(C(F)(F)F)c1` [Etofenamate], the “growth AUC normalised to DMSO control” value was 0.992 (inactive). As for `CNCCc1ccccn1` [Betahistine mesylate], the “growth AUC normalised to DMSO control” value was 0.962 (inactive).
